In PubChem BioAssay (NCATS):
Records with an inconclusive call do not appear. The source made the active and inactive calls. Calls follow the shape of the dose curve; as a rule, active = well fitted activation curve with a large enough effect; inconclusive = small, poorly fitted or top-dose-only effect; inactive = flat fitted curve, though single readings scatter.

assay: Primary redox qHTS assay for identification of artifact compounds. (AID 1845223); settings: Amplex Red/HRP redox cycling with DTT, fluorescence; series mostly up to 53.8 µM
Method in brief: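 Amplex Red (25 uM) and HRP (250 mU/mL) in HBSS, with compounds for 15 min, then 250 uM DTT for 30 min, room temperature, dark. Fluorescence 525/598 nm read; normalized to DMSO and 10 uM DA3003; Hill fit.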

| SMILES | outcome |
| --- | --- |
| CCCCN(CC)c1nc(C)nc2c1c(C)cn2-c1c(C)cc(C)cc1C | inactive |
| O=C(O)CC1CC(c2ccccc2)=NO1 (stereo not given) | inactive |
| CC(=O)O[C@H]1C[C@@]2(C)[C@@H](C[C@@H](O)[C@H]3[C@@]4(C)CC[C@@H](O)[C@@H](C)[C@@H]4CC[C@@]32C)/C1=C(\CCC=C(C)C)C(=O)O | inactive |
| CCNc1nc2c(ncn2[C@H]2C[C@H](O)[C@@H](CO)O2)c(=O)[nH]1 | inactive |
| NS(=O)(=O)c1ccc(-n2nc(C(F)(F)F)cc2-c2ccc(Cl)cc2)cc1 | inactive |
